# The list is not random: actives were taken first. Their share in the collection is about 1.9%.
# MsrA act: activators of bovine methionine sulfoxide reductase A. purified bovine MsrA, absorbance read-out. activation, % at 10.6 µM. hit rate 0.3% among 360,000. AID 602163; in the data active = activation above about 7.5%;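 also: 0% = vehicle and 100% = reference activator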
# MsrA inh: bovine MsrA inhibition; purified bovine MsrA, absorbance read-out; inhibition, % at 15.5 µM; hit rate 0.75% among 360,000; AID 651718; in the data active = inhibition above about 4.5%;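 also: 0% = vehicle wells with enzyme and 100% = reference inhibitor wells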
# PLC-beta3 inh: inhibitors of human phospholipase C beta3; Q01970; inhibition, % at 12.2 µM; AID 720704; Purified PLC-beta3, fluorogenic substrate, fluorescence; hit rate 0.18% among 370,000;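 also: 0% = median of compound wells on plate and 100% = full blocker control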
# PLC-gamma1 inh: PLC-gamma1 (human) inhibition, primary screen; P19174; hit rate 0.84% among 370,000; AID 720700; purified PLC-gamma1, fluorogenic substrate, fluorescence; inhibition, % at 12.2 µM; in the data active = inhibition above about 9.5%
# Target sequence (P19174 whole entry, looked up): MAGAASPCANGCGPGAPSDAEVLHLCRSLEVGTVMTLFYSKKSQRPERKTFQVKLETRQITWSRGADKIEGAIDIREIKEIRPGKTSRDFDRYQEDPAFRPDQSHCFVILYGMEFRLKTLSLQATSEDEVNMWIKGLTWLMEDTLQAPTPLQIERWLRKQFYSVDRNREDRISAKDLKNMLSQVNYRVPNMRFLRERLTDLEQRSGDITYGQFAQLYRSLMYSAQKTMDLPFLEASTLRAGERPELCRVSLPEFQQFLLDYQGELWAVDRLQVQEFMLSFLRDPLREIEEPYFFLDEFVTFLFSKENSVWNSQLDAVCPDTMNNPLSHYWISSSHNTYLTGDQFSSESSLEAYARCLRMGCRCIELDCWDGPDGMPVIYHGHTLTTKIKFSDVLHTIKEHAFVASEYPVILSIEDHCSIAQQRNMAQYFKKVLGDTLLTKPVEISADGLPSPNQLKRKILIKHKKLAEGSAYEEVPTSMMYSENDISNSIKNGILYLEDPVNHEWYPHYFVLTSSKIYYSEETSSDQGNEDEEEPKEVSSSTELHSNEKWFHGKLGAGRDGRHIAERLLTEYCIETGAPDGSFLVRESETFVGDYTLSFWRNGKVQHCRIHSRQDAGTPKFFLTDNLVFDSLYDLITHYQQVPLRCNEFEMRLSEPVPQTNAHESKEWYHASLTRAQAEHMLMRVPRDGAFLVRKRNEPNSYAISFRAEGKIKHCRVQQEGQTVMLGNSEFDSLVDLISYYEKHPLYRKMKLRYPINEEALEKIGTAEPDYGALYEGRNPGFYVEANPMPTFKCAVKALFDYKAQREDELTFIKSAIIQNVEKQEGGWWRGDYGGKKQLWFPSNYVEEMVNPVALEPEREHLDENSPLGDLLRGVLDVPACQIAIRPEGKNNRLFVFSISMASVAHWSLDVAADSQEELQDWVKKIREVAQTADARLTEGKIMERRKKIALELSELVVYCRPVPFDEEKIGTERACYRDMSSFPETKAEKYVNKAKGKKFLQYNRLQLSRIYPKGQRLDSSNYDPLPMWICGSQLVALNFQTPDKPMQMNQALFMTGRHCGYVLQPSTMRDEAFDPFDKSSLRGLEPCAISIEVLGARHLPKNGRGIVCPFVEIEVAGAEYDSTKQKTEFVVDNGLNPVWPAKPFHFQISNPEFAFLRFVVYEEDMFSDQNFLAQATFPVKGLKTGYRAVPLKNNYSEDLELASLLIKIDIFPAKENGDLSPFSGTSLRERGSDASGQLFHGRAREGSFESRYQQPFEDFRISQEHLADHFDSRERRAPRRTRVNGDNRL
# MsrA inh confirm: bovine MsrA inhibition, confirmed; shares compounds with MsrA inh; purified bovine MsrA, absorbance read-out; inhibition, % at 15.5 µM; hit rate 41% among 2,300; AID 651822; in the data active = inhibition above about 4.5%;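 also: coupled to thioredoxin reductase with NADPH and selenocystamine and DMSO as substrate; 0% = vehicle only and 100% = full effect of reference inhibitor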
# PLCgamma1 ctr: counter-screen for PLC-beta3 inhibitors: inhibitors of human PLC-gamma1 | shares compounds with PLC-gamma1 inh | purified PLC-gamma1, fluorogenic substrate, fluorescence | inhibition, % at 12.3 µM | hit rate 3.1% among 3,300 | AID 743258; in the data active = inhibition above about 9.5%
# PLCb3 confirm: confirmation of human PLC-beta3 inhibitors | shares compounds with PLC-gamma1 inh | purified PLC-beta3, fluorogenic substrate fluorescence | inhibition, % at 12.3 µM | hit rate 1% among 3,300
# Starred values were filed as active, the others as inactive; i = inactive; nt = no result given. Rule as the data show it, unless noted: active = inhibition above about 11%; inactive = the rest.
SMILES,MsrA act,MsrA inh,PLC-beta3 inh,PLC-gamma1 inh,MsrA inh confirm,PLCgamma1 ctr,PLCb3 confirm
COc1ccc(-n2c(COc3ccc(Cl)cc3)nnc2SCC(=O)c2ccc(-c3ccccc3)cc2)cc1,nt,nt,-1.1,2.8,nt,nt,nt
CC(=O)c1c(C(=O)O)c2ccccc2[nH]c1=O,-1.8,5.1*,-154.7,-109.4,0.9,nt,nt
NC(=O)CC(NC(=O)Cc1cccc2ccccc12)c1ccc(N2CCC(N3CCCCC3)CC2)c([N+](=O)[O-])c1 (stereo unspecified),-1.1,-0.4,4.0,2.0,nt,nt,nt
COCc1[nH]nc2c1C(c1ccc(Br)cc1)N(c1ccc(OC)cc1)C2=O (stereo unspecified),nt,0.9,-3.0,0.3,nt,nt,nt
Cc1ccc(C)c(N2CCN(S(=O)(=O)c3c(C)[nH]c(C)c3C(=O)N3CCCCC3)CC2)c1,-2.0,-0.7,-3.2,2.4,nt,nt,nt
CCOc1cc(/C=N/NC(=O)C(=O)N/N=C/c2ccc(O)c(OCC)c2)ccc1O,-4.0,5.5*,-25.2,-13.6,4.1,nt,nt
OC(CNCCNc1ncccc1C(F)(F)F)Cn1ccc2ccccc21 (stereo unspecified),-1.0,-0.3,-6.7,0.2,nt,nt,nt
CC1(C)Cc2c(sc(/N=C/N3CCCC3)c2C#N)C(C)(C)N1,-0.3,5.1*,12.9*,18.7*,3.1,-4.0,0.3
CSc1nc(C)cc(Oc2ccc(OCCOc3ccccc3)nn2)n1,0.1,0.2,-1.3,2.2,nt,nt,nt
CCOC(=O)c1sc(N)c(C(=O)OC)c1C,-4.4,1.0,-4.0,0.8,nt,nt,nt
Cn1cc(/C=C(\NC(=O)c2ccccc2Cl)C(=O)NCCCN2CCOCC2)c2ccccc21,-2.8,3.6,-8.3,-1.0,nt,nt,nt
Cc1cc[n+](-c2[nH]c(=O)sc2/C=N/N=C(\[O-])c2ccncc2)cc1,-5.7,12.6*,2.7,11.3*,4.2,2.1,7.5
O=C(CN1C2=NCCCN2c2ccccc21)c1cccc(Br)c1,0.5,0.0,-4.0,0.3,nt,nt,nt
Cc1ccc[n+](-c2[nH]c(=O)sc2/C=N/NC(=O)c2ccccc2[O-])c1,-4.3,4.9*,1.2,14.3*,0.9,2.9,-0.6
C=CCN1C(=O)c2n[nH]c(COC)c2C1c1ccc(Br)cc1 (stereo unspecified),nt,-0.8,3.9,3.9,nt,nt,nt
Cc1cccc(NC2=C(C#N)C(=O)NC3(CCCC3)S2)c1,-2.6,1.4,-10.9,-1.1,nt,nt,nt
O=C1CCCC/C1=C\Nc1ccc(O)cc1,-3.2,2.8,-54.9,-42.2,nt,nt,nt
C/C(=N\N=C1\NC(=O)C(CC(=O)Nc2ccc(Cl)cc2)S1)c1ccco1 (stereo unspecified),-5.3,4.8*,0.8,1.0,4.8*,nt,nt
Cc1nc2ccccc2n1Cc1ccc(Cl)cc1,-0.8,0.7,-4.7,0.0,nt,nt,nt
Cc1cc2c(nc1C)CCCN2S(=O)(=O)c1ccccc1,nt,1.1,-7.7,-5.0,nt,nt,nt
Cc1ccc(C(=O)NCCN2C(=O)C3C4C=CC(C4)C3C2=O)cc1 (stereo unspecified),nt,nt,0.2,-0.1,nt,nt,nt
COC(=O)CSC1=C(C#N)C(=O)NC2(CCCCC2)S1,-17.3,5.7*,9.1,16.0*,3.6,-6.1,-7.1
CCN(C(=O)C1CCCN(c2nnc(-n3cccc3)s2)C1)c1ccccc1C (stereo unspecified),nt,nt,3.4,5.8,nt,nt,nt
Fc1cccc(/C=N/Nc2ncnc3nc[nH]c23)c1,-4.0,5.2*,3.0,4.6,3.8,nt,nt
COCCn1c(=NC(=O)c2ccc(S(=O)(=O)N3CCc4ccccc4C3)cc2)sc2cc(S(N)(=O)=O)ccc21,-9.3,5.9*,i,i,3.7,nt,nt
SMILES,MsrA act,MsrA inh,PLC-beta3 inh,PLC-gamma1 inh,MsrA inh confirm,PLCgamma1 ctr,PLCb3 confirm
COc1cccc(C2C(C(=O)c3ccco3)=C(O)C(=O)N2CCCN2CCOCC2)c1OC (stereo unspecified),-6.1,4.7*,-2.6,4.7,-0.2,nt,nt
CCCc1cc(=O)[nH]c(N/N=C/C=C\c2ccccc2)n1,-4.7,6.7*,-26.6,-15.1,5.5*,nt,nt
CN(C)c1ccc(/C=N/NC(N)=S)cc1[N+](=O)[O-],-4.7,10.1*,0.6,15.8*,7.1*,6.8,8.4
COCCN(C(=O)C1CCC1)c1c(N)n(CC(C)C)c(=O)[nH]c1=O,-2.9,0.2,-1.5,-1.1,nt,nt,nt
N#CCC[C@H]1CC[C@]2(CCCN(Cc3cccc4ccccc34)C2)O1,nt,nt,1.7,-1.4,nt,nt,nt
COCC(=O)N1C[C@H]2CON(C)[C@H]2C[C@H]1c1cccc(-c2cc(Cl)cc(Cl)c2)c1,nt,0.1,-1.8,0.4,nt,nt,nt
COc1ccccc1/C=C1\SC(=S)N(CCC(=O)Nc2ccc(C(=O)O)c(O)c2)C1=O,-2.1,0.9,-1.9,8.1,nt,nt,nt
COC(=O)c1ccccc1NC(=O)Nc1cc(C(C)(C)C)on1,-3.0,-0.5,-8.3,-1.8,nt,nt,nt
O=C(NC(=S)Nc1ccccc1N1CCOCC1)c1ccco1,-2.0,8.0*,2.4,0.7,4.4,nt,nt
CN(C)/C=C1/N=C(c2ccccc2)OC1=O,-15.3,7.3*,10.3,10.1*,6.9*,3.9,10.4
CCCS(=O)(=O)c1c(S(=O)(=O)CCC)c2c(N)cccn2c1C(=O)OC,-13.5,5.2*,-67.5,-50.1,1.4,nt,nt
CC1(C(=O)NS(=O)(=O)c2ccc(F)cc2F)CCN1C(=O)CCc1ccc(Cl)cc1Cl (stereo unspecified),-3.4,0.2,-9.1,-2.7,nt,nt,nt
Cc1cc(C(=O)N/N=C/C=C/c2cccc([N+](=O)[O-])c2)n[nH]1,-3.0,5.9*,10.0,10.9*,3.7,3.0,3.6
O=C(O)CC/C(=N\Nc1ccc(S(=O)(=O)N2CCCC2)cc1[N+](=O)[O-])c1cccs1,-3.8,4.8*,5.2,5.5,4.5,nt,nt
NC1=NC(=O)/C(=C/c2cccs2)S1,-4.3,6.2*,2.4,14.7*,4.4,1.5,3.1
CC(=O)C1=C(C)N(Cc2ccc(F)cc2)C(=S)NC1c1cccc(F)c1 (stereo unspecified),nt,-0.2,-0.4,0.5,nt,nt,nt
Cc1csc(Nc2nc(N)c(C(=O)Nc3ccccc3)o2)n1,-4.2,5.7*,10.7*,13.7*,5.0*,-0.7,4.4
CC(C)Cn1cnc2c(Sc3c([N+](=O)[O-])ncn3C)nc(N)nc21,-2.2,7.7*,11.6*,21.5*,4.3,2.5,5.2
CCC(C)c1ccc(NC(=O)Nc2cnccn2)cc1 (stereo unspecified),-1.9,1.1,-7.3,0.5,nt,nt,nt
CCOc1cc(/C=N/NC(=O)N/N=C/c2ccc(O)c(OCC)c2)ccc1O,nt,5.5*,13.0*,5.9,4.2,3.8,-1.6
O=C(N/N=C/C(Cl)=C/c1ccc([N+](=O)[O-])cc1)C(=O)Nc1cccc(C(=O)O)c1,-5.3,9.2*,6.3,13.0*,5.3*,-22.5,-18.7
Cc1ccc(C2=N/C(=C\N(C)C)C(=O)O2)cc1,-6.8,5.2*,6.0,9.6*,5.5*,6.4,6.8
COc1ccccc1/C=C\C=N\NC(=O)c1ccco1,-2.2,1.7,-2.2,-5.4,nt,nt,nt

# From PubChem
